Calls of active or inactive are those of the source. The calls were made as follows: active = hit-call score of the fitted dose curve at least 0.9, where 1 is the maximum; inactive = score below 0.9.
Experiment: ATG_RORE_CIS: Attagene CIS-FACTORIAL HepG2 Assay for human RAR-related Orphan Receptor Element (RORE) (AID 2282959)
Conditions: HepG2 Attagene cis-factorial RORE reporter, mRNA; actives raise or lower the signal
In short: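 A 24-hour exposure of transfected HepG2 hepatoma cells precedes RNA isolation and reporter RT-PCR. Labeled products are digested with HpaI and resolved by capillary electrophoresis, with gain or loss of signal scored relative to DMSO.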
For `CN(C)C(=O)NC1(c2ccccc2)CCN(CCC[C@]2(c3ccc(Cl)c(Cl)c3)CCCN(C(=O)c3ccccc3)C2)CC1`, the AC50 was 4.93 µM (active).
With `Cc1cc(SC2=C(O)C[C@@](CCc3ccc(N)cc3)(C(C)C)OC2=O)c(C(C)(C)C)cc1CO` the outcome was “inactive”.
In the case of `CCCCCCCC(=O)OC`, the outcome is reported as “inactive”.
With `CSc1ccc(Oc2ccc(S(N)(=O)=O)cc2CN(C)C)cc1C` the outcome was “inactive”.

Experiment: ATG_Sox_CIS: Attagene CIS-FACTORIAL HepG2 Assay for human SRY-box transcription factor (SOX) (AID 2282960)
Conditions: HepG2 Attagene cis-factorial SOX reporter, mRNA; actives raise or lower the signal
In short: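 HepG2, cis reporter units, 24 h exposure. Reporter mRNA: RT-PCR → FAM labelling → HpaI → CE fluorescence. Bidirectional fit vs DMSO.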
For `COc1ccc(C(=O)Nc2nc3ccccc3c(NCc3ccccc3)c2C#N)cc1`, the outcome was “inactive”.
With `CN(C)C(=O)NC1(c2ccccc2)CCN(CCC[C@]2(c3ccc(Cl)c(Cl)c3)CCCN(C(=O)c3ccccc3)C2)CC1` the outcome was “inactive”.
With `CC(C)COC(=O)CCCCC(=O)OCC(C)C` the outcome was “inactive”.
In the case of `CC(C)c1cccc(C(C)C)c1`, the outcome is reported as “inactive”.
With `Cc1cc(SC2=C(O)C[C@@](CCc3ccc(N)cc3)(C(C)C)OC2=O)c(C(C)(C)C)cc1CO` the outcome was “inactive”.
With `Oc1ccccc1O` the outcome was “inactive”.
In the case of `O=C1O[C@H]([C@H](O)CO)C(O)=C1O`, the outcome is reported as “inactive”.
In the case of `CN(C)C(=O)NC1(c2ccccc2)CCN(CC[C@@]2(c3ccc(F)c(F)c3)CN(C(=O)c3ccccc3)CCO2)CC1`, the outcome is reported as “inactive”.
In the case of `C=CCCCCCCCCCCCC`, the outcome is reported as “inactive”.
In the case of `O=C(NS(=O)(=O)/C=C/c1cccs1)c1ccc(F)cc1Br`, the outcome is reported as “inactive”.
In the case of `CC1(C)C(=O)NC(=O)N1CO`, the outcome is reported as “inactive”.
In the case of `CCC(C)N(C)C(=O)c1cc2ccccc2c(-c2ccccc2Cl)n1` (centres undefined), the outcome is reported as “inactive”.
In the case of `CC(C)NCC(O)c1ccc(O)c(O)c1` (centres undefined), the outcome is reported as “inactive”.
For `O=C1CCCCC1`, the outcome was “inactive”.
With `O=C(O)c1[nH]n(-c2ccc(S(=O)(=O)O)cc2)c(=O)c1N=Nc1ccc(S(=O)(=O)O)cc1` the outcome was “inactive”.

— PubChem BioAssay (EPA / NIEHS)
